From PubChem BioAssay (NCI)
About 79,000 compounds went through this panel and 15% of them were active in at least one assay; those are over-represented in the sample as a whole. Activity calls are given as the source filed them. No stated cut-off is given here; in the data, active means growth inhibition above about 70%; inactive means the rest.

Key:
[1] = NCI Yeast Anticancer Drug Screen. Data for the rad52 strain (AID 147);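 further: 0% = growth of vehicle-treated control cultures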; settings: S. cerevisiae rad52 mutant growth inhibition, active compounds read high
Procedure, shortened: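 Growth of repair-deficient yeast cells was compared between compound-treated and vehicle-treated cultures to give percent inhibition.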

[2] = NCI Yeast Anticancer Drug Screen. Data for the wt1 strain (AID 149);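 further: 0% = growth of vehicle-treated wt1 cultures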; settings: S. cerevisiae wt1 strain (SPY 50644) growth inhibition, active compounds read high
Procedure, shortened: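 wt1 strain grown with compound or vehicle; inhibition taken from the growth difference.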

[3] = NCI Yeast Anticancer Drug Screen. Data for the rad50EPP+ strain (AID 151);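 further: 0% = growth of vehicle-treated control cultures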; settings: S. cerevisiae rad50 mutant strain, active compounds read high
Procedure, shortened: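 Measured: growth inhibition of rad50EPP+ yeast. Reference: vehicle-treated controls. Screen uses strains with defined genetic alterations in DNA damage repair or cell cycle control.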

[4] = NCI Yeast Anticancer Drug Screen. Data for the mgt1 strain (AID 153); settings: S. cerevisiae mgt1 mutant growth inhibition, active compounds read high
Procedure, shortened: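 Compounds were applied to mgt1 mutant yeast, and growth was then compared against vehicle-treated control cultures to give percent inhibition.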

[5] = NCI Yeast Anticancer Drug Screen. Data for the rad50 strain (AID 155);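 further: 0% = growth of vehicle-only cultures of the same strain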; settings: S. cerevisiae rad50 strain growth inhibition, active compounds read high
Procedure, shortened: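 DNA repair mutant yeast, compound exposure, growth read-out; inhibition is taken relative to vehicle.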

[6] = NCI Yeast Anticancer Drug Screen. Data for the mec2-1 strain (AID 157); settings: S. cerevisiae mec2-1 strain, active compounds read high
Procedure, shortened: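 Compounds were applied to mec2-1 yeast cells. Their growth was then compared with that of vehicle-treated cultures to give growth inhibition.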

[7] = NCI Yeast Anticancer Drug Screen. Data for the rad14 strain (AID 159);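 further: 0% = growth of vehicle-treated control cultures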; settings: S. cerevisiae rad14 strain growth inhibition, active compounds read high
Procedure, shortened: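 DNA repair-defective yeast, compound-exposed; % growth inhibition derived by comparison with vehicle-treated controls.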

[8] = NCI Yeast Anticancer Drug Screen. Data for the sgs1 mgt1 strain (AID 161);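 further: 0% = growth of cultures given vehicle only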; settings: S. cerevisiae sgs1 mgt1 strain, active compounds read high
Procedure, shortened: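 Growth of a repair-deficient yeast mutant was monitored after compound treatment and expressed as inhibition relative to vehicle-treated cultures.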

[9] = NCI Yeast Anticancer Drug Screen. Data for the CLN2oe strain (AID 163);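 further: 0% = growth of vehicle-only control cultures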; settings: S. cerevisiae CLN2oe strain, active compounds read high
Procedure, shortened: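 Cells of an engineered yeast line with disturbed cell-cycle regulation are treated with compound. Inhibition of growth is then calculated relative to the vehicle-treated reference.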

[10] = NCI Yeast Anticancer Drug Screen. Data for the cln2 rad14 strain (AID 165);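 further: 0% = growth equal to vehicle treated cultures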; settings: S. cerevisiae cln2 rad14 strain, active compounds read high
Procedure, shortened: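 Strain: cln2 rad14 yeast, altered in cell cycle control and DNA damage repair. Read-out: growth inhibition vs vehicle.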

[11] = NCI Yeast Anticancer Drug Screen. Data for the bub3 strain (AID 167); settings: S. cerevisiae bub3 mutant strain, active compounds read high
Procedure, shortened: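 In this screen, a yeast mutant lacking normal mitotic checkpoint function is challenged with compound. Relative growth versus vehicle gives the inhibition value.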

[12] = NCI Yeast Anticancer Drug Screen. Data for the wt2 strain (AID 169);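 further: 0% = growth of vehicle-treated yeast cultures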; settings: S. cerevisiae wt2 strain growth inhibition, active compounds read high
Procedure, shortened: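 Growth of compound-treated yeast is measured and expressed as inhibition relative to vehicle-only controls.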

[13] = NCI Yeast Anticancer Drug Screen. Data for the mlh1 strain (AID 171);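 further: 0% = growth of vehicle-treated control cultures of the same strain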; settings: S. cerevisiae mlh1 strain growth inhibition, active compounds read high
Procedure, shortened: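 Test agents were incubated with yeast bearing a defined DNA damage repair or cell cycle control alteration; values are growth inhibition normalised to vehicle-treated cultures.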

[14] = NCI Yeast Anticancer Drug Screen. Data for the sgs1 strain (AID 173);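 further: 0% = growth of vehicle-only control cultures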; settings: S. cerevisiae sgs1 mutant, active compounds read high
Procedure, shortened: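 Strain with an altered DNA repair or cell cycle pathway exposed to compound. Growth then measured. Value = inhibition versus vehicle control.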

[15] = NCI Yeast Anticancer Drug Screen. Data for the mlh1 rad18 strain (AID 175); settings: S. cerevisiae mlh1 rad18 strain growth inhibition, active compounds read high
Procedure, shortened: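 A repair-deficient yeast strain is exposed to test compound, and growth is scored relative to vehicle-treated controls.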

[16] = NCI Yeast Anticancer Drug Screen. Data for the rad18 strain (AID 177); settings: S. cerevisiae rad18 mutant growth inhibition, active compounds read high
Procedure, shortened: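 DNA-repair-defective yeast; compound treatment; growth inhibition scored against vehicle.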

[17] = at 5.0 µM (retest, dose inferred, filed as 0.5)
[18] = at 50.0 µM (retest, dose inferred, filed as 5.0)

Measured: growth inhibition

O=P(Oc1ccc(Cl)cc1)(Oc1ccc(Cl)cc1)N1CC1
inactive: [1]; at 1.2 µM -1% | [1]; at 3.7 µM 1% | [1]; at 11.0 µM 0% | [1]; at 33.0 µM 8% | [1]; at 100.0 µM 53% | [2]; at 1.2 µM -2% | [2]; at 3.7 µM -6% | [2]; at 11.0 µM -4% | [2]; at 33.0 µM -2% | [2]; at 100.0 µM 2% | [3]; at 1.2 µM -3% | [3]; at 3.7 µM -1% | [3]; at 11.0 µM 4% | [3]; at 33.0 µM 6% | [3]; at 100.0 µM -4% | [4]; at 1.2 µM -6% | [4]; at 3.7 µM -3% | [4]; at 11.0 µM -5% | [4]; at 33.0 µM -4% | [4]; at 100.0 µM 49% | [5]; at 1.2 µM 2% | [5]; at 3.7 µM 1% | [5]; [17] -9% | [5]; at 11.0 µM 2% | [5]; at 33.0 µM 8% | [5]; [18] 43% | [5]; at 50.0 µM 4.75% | [6]; at 1.2 µM -3% | [6]; at 3.7 µM -1% | [6]; [17] 4% | [6]; at 11.0 µM -2% | [6]; at 33.0 µM -1% | [6]; [18] 6% | [6]; at 50.0 µM 14.3% | [6]; at 100.0 µM 28% | [7]; at 1.2 µM 0% | [7]; at 3.7 µM 1% | [7]; at 11.0 µM 5% | [7]; at 33.0 µM 19% | [8]; [17] -10% | [8]; [18] 35% | [8]; at 50.0 µM 18.9% | [9]; at 1.2 µM -4% | [9]; at 3.7 µM -5% | [9]; at 11.0 µM 6% | [9]; at 33.0 µM 14% | [9]; at 100.0 µM 48% | [10]; [17] -17% | [10]; [18] 48% | [10]; at 50.0 µM 9.3% | [11]; at 1.2 µM -4% | [11]; at 3.7 µM -2% | [11]; [17] -23% | [11]; at 11.0 µM -5% | [11]; at 33.0 µM 2% | [11]; [18] 27% | [11]; at 50.0 µM 34.4% | [11]; at 100.0 µM 32% | [12]; at 1.2 µM -11% | [12]; at 3.7 µM -13% | [12]; at 11.0 µM -14% | [12]; at 33.0 µM -8% | [12]; at 100.0 µM 46% | [13]; at 1.2 µM -3% | [13]; at 3.7 µM -3% | [13]; at 11.0 µM -4% | [13]; at 33.0 µM 2% | [13]; at 100.0 µM 59% | [14]; at 1.2 µM -1% | [14]; at 3.7 µM -23% | [14]; at 11.0 µM 2% | [14]; at 33.0 µM 13% | [15]; [17] -8% | [15]; at 50.0 µM 32.1% | [16]; at 1.2 µM -5% | [16]; at 3.7 µM -1% | [16]; at 11.0 µM 0% | [16]; at 33.0 µM 3% | [16]; at 100.0 µM 47%
active: [5]; at 100.0 µM 79% | [7]; at 100.0 µM 90% | [14]; at 100.0 µM 92% | [15]; [18] 83%
